This is one part of the list. Where a call stands in place of a potency, no number is given. Inconclusive results are not listed. Calls of active or inactive are those of the source. Calls follow the shape of the dose curve; as a rule, active = well fitted cell-killing curve with a large enough effect; inconclusive = small, poorly fitted or top-dose-only effect, or effect the other way; inactive = flat fitted curve, though single readings scatter.
Test: Cell viability qHTS assay in S16 Pmp22-F2sN cells - Confirmatory screen (AID 1508641)
Settings: S16 Schwann cells viability, CellTiter-Glo ATP luminescence, 24 h; series mostly up to 57.5 µM
Excerpt: Assay Provider: Jim Inglese Ph.D. National Center for Advancing Translational Science, National Institutes of Health, Rockville, MD CMT is a heterogeneous group of neurological disorders that affect approximately 1 in 2,500 people. In particular, the most common form of CMT, CMT1A is genetically linked to the duplication of the PMP22 gene which leads to Schwann cell overexpression, thus manifesting itself as a typical case of dose-sensitive diseases. To identify small molecule compounds that can mediate the expression of PMP22 we developed a phenotypic assay screening strategy by utilizing genome editing techniques to construct Schwann cell lines containing novel reporter technology to monitor the transcriptional or translational regulation of PMP22. For high sensitivity we use a bioluminescent reporter system embedded in the 3' UTR of the PMP22 gene (S16(c9) Pmp22-F2sN) to identify compounds that inhibit gene expression. […] We can further discriminate the effect of all transcriptionally active molecules on PMP22 translation or stability with an assay that incorporates a short NLuc peptide (HiBiT) at the C-terminus of expressed PMP22 (S16(f8) PMP22-HiBiT) allowing alpha complementation and luminescence detection of membrane-associated PMP22 protein. These assays were screened against the NCATS Sytravon Library Collection. Miniaturization of these assays to 1536-well plate format for quantitative high throughput screening (qHTS) yielded rich data sets immediately from the qHTS assay (S16(c9) Pmp22-F2sN), when compared with data from a cell viability assay (Cell TiterGlo) to identify compounds that decreased the output signals through cellular toxicity to streamline the selection process of actives for subsequent characterization using the HiBiT assay (S16(f8) PMP22-HiBiT).
Cell viability assay in S16 Pmp22-F2sN cells PROTOCOL TABLE (format as described by Inglese J, Shamu CE and Guy RK. 2007) SEQUENCE No. (e.g., 1, 2, 3, etc.); PARAMETER (e.g., Cells, Incubation, Reagent, etc.); VALUE and DESCRIPTION. 1. Cells. Add 500-1,000 cells in 4 uL in growth media (DMEM High Glucose, No Phenol Red media + 10% heat-inactivated FBS + 1% Pen/Strep supplemented media) per well into Greiner 1536-well white/solid bottom high base, TC-treated plates. 2. Compounds. Library compounds and controls added at 23nL per well, transferred by Pin Tool. 3. Incubation. Incubate plates at 37C, 5% CO2, 95% RH for 24 h. 4. Reagent. Add 3uL CellTiter-Glo per well of Greiner 1536-well plates. 5. Incubation. Incubate plates at room temperature for 15 min., protect from light. 6. Detector. FLuc luminescence measured using CCD-based camera (Viewlux). NOTES (numbers refer to Sequence numbers above; values are from representative experiments) 6. Luminescence Read: Clear filter; Exposure = 1 sec, Gain = High, Speed = Slow, Binning = 2X REFERENCES: 1. Inglese J, Shamu CE and Guy RK, Reporting data from high throughput screening of small molecule libraries, Nature Chemical Biology, 2007, 3(8): 438-441. doi.org/10.1038/nchembio0807-438 2. Yasgar A, Shinn P, Jadhav A, Auld DS, Michael S, Zheng W, Austin CP, Inglese J and Simeonov A, Compound Management for Quantitative High-Throughput Screening. J. Assoc. Lab. Auto., 2008, 13: 79-89. doi: 10.1016/j.jala.2007.12.004
Potency is read from the fitted curve at half-maximal effect.

Row | SMILES | Potency
1 | CCC1CCCCN1CCCNC(=O)c1cc2c(Cl)nc3ccccc3c2s1 (stereo not drawn) | inactive
2 | O=S(=O)(c1ccc(Cl)cc1)c1nnn2c1nc(NC1CCCC1)c1sccc12 | inactive
3 | Cc1ccc(CCNC(=O)C2CCN(c3nnc(-n4cccc4CNc4ccc(C)cc4)s3)CC2)cc1 | inactive
4 | COc1ccc(C2Sc3ccccc3NC3=C2C(=O)c2ccccc23)c(OC)c1OC (stereo not drawn) | inactive
5 | Cc1ccc(C)n1-c1nnc(N2CCC(C(=O)NCc3ccccc3Cl)CC2)s1 | inactive
6 | CCOC(=O)c1ccc(N2C(=O)c3n[nH]c(C)c3C2c2ccc(O)c(OC)c2)cc1 (stereo not drawn) | inactive
7 | Cc1cc(F)ccc1NS(=O)(=O)c1ccc(-n2cccn2)cc1 | inactive
8 | Cc1cccc(Nc2cc(C)nc(-n3nc(C)cc3C)n2)c1 | inactive
9 | COc1ccccc1Nc1c2c(nc3ccc(NC(=O)/C=C/c4cc(OC)c(OC)c(OC)c4)cc13)CCCC2 | 17.2 µM (active)
10 | CCOc1ccc(NC(=O)c2c(NC(=O)Cc3ccccc3)sc3c2CCC(C)C3)cc1 (stereo not drawn) | inactive
11 | CCCn1c(=N)c(C(=O)NCc2ccccc2)cc2c(=O)n3cccc(C)c3nc21 | inactive
12 | COc1ccc(-c2onc(C)c2C)cc1S(=O)(=O)NCC1CCN(Cc2cccc(F)c2)CC1 | inactive
13 | O=C(c1ccc(C(F)(F)F)cc1)N1CCC(c2nc(-c3ccc(S(=O)(=O)N4CCCC4)cc3)no2)CC1 | inactive
14 | O=C(NCCCN1CCN(c2cccc(Cl)c2)CC1)c1nnc(Cc2ccc(F)cc2Cl)o1 | inactive
15 | CCOCCCNC(=O)c1c(NC(=O)c2nc(SC)ncc2Cl)sc2c1CCCC2 | inactive
16 | Cc1cc(OCC(=O)NCC2(N(C)C)CCCCC2)cc(C)c1Cl | inactive
17 | Cc1ccccc1CNC(=O)CSc1nnc(C)c2c(C)n(-c3ccccc3)nc12 | inactive

Row | SMILES | Potency
18 | CC(=O)N1CCCc2cc(S(=O)(=O)N3CCCC(C(=O)N4CCN(c5cccc(Cl)c5)CC4)C3)ccc21 (stereo not drawn) | 27.3 µM (active)
19 | Cc1ccc(OCCSc2nc3ccc(NC(=O)COc4ccc(C)cc4)cc3s2)cc1 | inactive
20 | CCCS(=O)(=O)c1ncc(Cl)c(C(=O)Nc2scc(-c3ccccc3)c2C(=O)OCC)n1 | 27.3 µM (active)
21 | COc1cccc(NC(=O)N(Cc2cn(C)c3ccccc23)C2CCCCCC2)c1 | inactive
22 | Cc1sc(C2C(C#N)=C(N)N(c3cccc(Cl)c3)C3=C2C(=O)CCC3)cc1CN1CCOCC1 (stereo not drawn) | inactive
23 | O=C(c1ccc2c(c1)N(Cc1ccc(F)cc1)C(=O)c1ccccc1S2(=O)=O)N1CCN(c2ccccn2)CC1 | inactive
24 | CCc1ccc(NC(=O)CN2CCSc3ccc(S(=O)(=O)N4CCCC4)cc32)cc1 | inactive
25 | COc1ccc(CCNC(=O)c2cc(=O)c3c(C)cc(C)cc3o2)cc1OC | inactive
26 | Cc1ccc(NC(=O)c2nc(S(=O)(=O)Cc3cccc(C)c3)ncc2Cl)cc1 | 30.6 µM (active)
27 | Cc1nnc(SCC(=O)NCc2ccccc2Cl)c2nn(-c3ccccc3)c(C)c12 | inactive
28 | CC(C)(C)c1ccc(C(=O)NCC(c2ccco2)S(=O)(=O)c2ccc(F)cc2)cc1 (stereo not drawn) | inactive
29 | Cc1ccc(Cn2c(C)c3cnn(CC(=O)NCc4ccccc4)c(=O)c3c2C)cc1 | inactive
30 | CCC1=Nc2cc(C(=O)NCCCOC(C)C)ccc2Sc2ccc(C)cc21 | inactive
31 | COc1cccc(NC(=O)CSC2=Nc3ccccc3C3=NC(CC(=O)NC4CCCCC4)C(=O)N23)c1 (stereo not drawn) | inactive
32 | CCOC(=O)C1CCN(C(=O)CSc2c3c(nc4ccc(Cl)cc24)CCCC3)CC1 | inactive
33 | CCOC(=O)c1c(C)[nH]c(CCC(=O)NCCCN2CCN(c3cc(C)ccc3C)CC2)c1C | 30.6 µM (active)

Reference: PubChem BioAssay (NCATS)
